Data taken from the supplement of paper PMC6555819.

These sequences were tested on PPARg:RXRa 30nM:10nM, anti-RXR (NR concentration 30 nM, RXRa partner concentration 10 nM) (assay: PBM binding z-score (relative to random genomic background probes); higher = stronger binding; sequences stand for … in GC…GCGATTGACAGCGTAGAATGAAGG).
In short: (§1)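 Regression normalization was applied to scanned fluorescence from custom Agilent 4×180K protein-binding microarrays. Before scanning, arrays were incubated 1 h with ligand-free nuclear receptor dimers, and binding was detected with antibodies against each partner (one per run). Binding z-scores use the random background probes as reference.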
Work on TCATATAGGTAACCAGGTGAAAGTCCGTAAGTTA yielded a PBM binding z-score of 4.08. Sequence TGAATGAGGCTATAAGATCAGGGAACGTTGCAAA has a PBM binding z-score of 0.0907. CCGACTGGGCCAAGGTTACCATAACGCACAGCCA was tested, and the PBM binding z-score was 0.199. For AGAATGAGGTTATTAAGGTCAGGGAATTGCGGTC, the PBM binding z-score was 1.62. CCTTACGAGTCACGAGGTTATAGCACGACGAGCG was tested, and the PBM binding z-score was -0.27. Sequence GCTATTAGTTGAAAGGGCCACCGAATGATTCTCG has a PBM binding z-score of 0.211. For GCTATTAGTTGAAAGGGCAACCGCATGATTCTCG, the PBM binding z-score was 2.56. Sequence CCTGCTTGGTCATGGTCAGCTAATCTACAGTATG has a PBM binding z-score of -0.537. For CAAACTAGGTCACAGAGTTCAAAGTCCGTGCGTA, the PBM binding z-score was 6.58. CGTCAAAGTTCACGGTAACGTAACAGAAAGCAGC was tested, and the PBM binding z-score was 3.33. In the case of ATCTCTAGGTAAAGATAATTCAGTGAATGCAAAT, the PBM binding z-score is reported as 0.443. Sequence GGAACAAGGGCATTCGAGTTGATAGCATGGCGAT has a PBM binding z-score of -0.0599. Sequence CCTACTGGGGCATAAGGTTACCATAAGCCAGCCC has a PBM binding z-score of 2.09. Work on GATACAGGGTCAAGGCCAGAGCACGCGTATTGAT yielded a PBM binding z-score of 2.03. Work on CCTAGTTGGTCAAGGTCACTCACGCTATAGGTAC yielded a PBM binding z-score of 0.743. Work on TAGCCTGGGTCATTGGGCCAGTATAGTACGCATC yielded a PBM binding z-score of 0.89. For ATCTCTAGTTAAAAGTTCAGTGAATCCCGAGGAT, the PBM binding z-score was 1.59. With TCTGCTAGGTCAGTGGGTCAGCTAACGAGCTGCC the PBM binding z-score was 2.11. For CCTTACGGGTCACGAGGTTTTAGCACGACGAGCG, the PBM binding z-score was 2.95. With GCTTACGGGTCAAAGGCTATAGCATGAATAGAAT the PBM binding z-score was 5.03. AGAATGAGGTTATTAAGTTCAGGGAATTGCGGTC gave a PBM binding z-score of 0.695. ACAGACAGGTGATGAAGGTAACTCCGGCTATCAT was tested, and the PBM binding z-score was -0.0835. ATCTCTAGGTAACAAGTTCAGTGAAAGAGAGGAC showed a PBM binding z-score of 0.986. Sequence CGTCCAAGGTCAAACGTCAGTGAAGAGATGACGG has a PBM binding z-score of 3.64. Sequence AGTCACAGTTCAGGACGAGGTAACGTAAAGCACG has a PBM binding z-score of 0.403. ACAGACAGGTGAGTGAAGGTAGCTCAGCTGGACG was tested, and the PBM binding z-score was -0.201. TTACCAAGGTGAAAGGTCGTTGGTGCACGCCTTG was tested, and the PBM binding z-score was 6.8. With GCTGCTAGGTCAACTCATGGTCAGCTAAAGCTCG the PBM binding z-score was 0.277. CGCACTAGGTCAAGGACAGTGAATCTCCGCACGC showed a PBM binding z-score of 3.25. CCAACTAGGTCATCCAGGACAGTGAATACATTGA was tested, and the PBM binding z-score was 2.96. GCATATAGGTAGTACAAGGTGAAAGTCCGATTGT showed a PBM binding z-score of 0.197. GTGCCAAGGTGAATAGGTCGTTGATGAGTAGGCG was tested, and the PBM binding z-score was 0.00309. CGTCCAAGGTCAATGCTATGTCAGTGAAAGCATT showed a PBM binding z-score of 1.02. For CGTCCAAGGTCTATGCTAGGTCAGTGAAAGCATT, the PBM binding z-score was -0.641. With CGAACGAGGGCATGAGTTGATAGAAAATGCCGAT the PBM binding z-score was 0.36. In the case of CGTCCAAGGTGAAAGGTCAGTGAAGAGATGACGG, the PBM binding z-score is reported as 7.25. In the case of CAAACTATGTCACAGAGGTCAAAGTCCGTGCGTA, the PBM binding z-score is reported as 3.36. For TCTTGAAGATCAAAGGTTAAGAAAGCCGAAGCCT, the PBM binding z-score was 5.18. In the case of TTACCAAGGTGATAGGTCGTTGATGCACGCCTTG, the PBM binding z-score is reported as 3.82. Sequence TCTGCTTGGTCAGTTGGTCAGCTAACGAGCTGCC has a PBM binding z-score of 1.04.

What follows are sequences tested on PPARg:RXRa 90nM:30nM, anti-RXR (NR concentration 90 nM, RXRa partner concentration 30 nM) in the same assay as above.
In short: as §1
With TCATATAGGTAACCAGGTGAAAGTCCGTAAGTTA the PBM binding z-score was 4.4. With TGAATGAGGCTATAAGATCAGGGAACGTTGCAAA the PBM binding z-score was -0.0194. For CCGACTGGGCCAAGGTTACCATAACGCACAGCCA, the PBM binding z-score was 1.39. In the case of AGAATGAGGTTATTAAGGTCAGGGAATTGCGGTC, the PBM binding z-score is reported as 3.18. In the case of CCTTACGAGTCACGAGGTTATAGCACGACGAGCG, the PBM binding z-score is reported as 0.183. Sequence GCTATTAGTTGAAAGGGCCACCGAATGATTCTCG has a PBM binding z-score of 0.953. Work on GCTATTAGTTGAAAGGGCAACCGCATGATTCTCG yielded a PBM binding z-score of 4.39. In the case of CCTGCTTGGTCATGGTCAGCTAATCTACAGTATG, the PBM binding z-score is reported as -0.192. CAAACTAGGTCACAGAGTTCAAAGTCCGTGCGTA was tested, and the PBM binding z-score was 8.06. Work on CGTCAAAGTTCACGGTAACGTAACAGAAAGCAGC yielded a PBM binding z-score of 5.36. Work on ATCTCTAGGTAAAGATAATTCAGTGAATGCAAAT yielded a PBM binding z-score of 0.348. Sequence GGAACAAGGGCATTCGAGTTGATAGCATGGCGAT has a PBM binding z-score of 0.199. CCTACTGGGGCATAAGGTTACCATAAGCCAGCCC gave a PBM binding z-score of 4.09. Work on GATACAGGGTCAAGGCCAGAGCACGCGTATTGAT yielded a PBM binding z-score of 4.13. Work on CCTAGTTGGTCAAGGTCACTCACGCTATAGGTAC yielded a PBM binding z-score of 2.05. TAGCCTGGGTCATTGGGCCAGTATAGTACGCATC was tested, and the PBM binding z-score was 2.1. ATCTCTAGTTAAAAGTTCAGTGAATCCCGAGGAT was tested, and the PBM binding z-score was 3.49. TCTGCTAGGTCAGTGGGTCAGCTAACGAGCTGCC showed a PBM binding z-score of 3.51. Work on CCTTACGGGTCACGAGGTTTTAGCACGACGAGCG yielded a PBM binding z-score of 4.7. In the case of GCTTACGGGTCAAAGGCTATAGCATGAATAGAAT, the PBM binding z-score is reported as 6.55. AGAATGAGGTTATTAAGTTCAGGGAATTGCGGTC showed a PBM binding z-score of 1.08. ACAGACAGGTGATGAAGGTAACTCCGGCTATCAT showed a PBM binding z-score of -0.0688. Work on ATCTCTAGGTAACAAGTTCAGTGAAAGAGAGGAC yielded a PBM binding z-score of 1.73. Work on CGTCCAAGGTCAAACGTCAGTGAAGAGATGACGG yielded a PBM binding z-score of 5.2. Sequence AGTCACAGTTCAGGACGAGGTAACGTAAAGCACG has a PBM binding z-score of 0.623. With ACAGACAGGTGAGTGAAGGTAGCTCAGCTGGACG the PBM binding z-score was -0.0871. In the case of TTACCAAGGTGAAAGGTCGTTGGTGCACGCCTTG, the PBM binding z-score is reported as 8.19. GCTGCTAGGTCAACTCATGGTCAGCTAAAGCTCG was tested, and the PBM binding z-score was 1.79. In the case of CGCACTAGGTCAAGGACAGTGAATCTCCGCACGC, the PBM binding z-score is reported as 5.37. CCAACTAGGTCATCCAGGACAGTGAATACATTGA was tested, and the PBM binding z-score was 4.83. GCATATAGGTAGTACAAGGTGAAAGTCCGATTGT gave a PBM binding z-score of 0.775. GTGCCAAGGTGAATAGGTCGTTGATGAGTAGGCG gave a PBM binding z-score of 0.77. For CGTCCAAGGTCAATGCTATGTCAGTGAAAGCATT, the PBM binding z-score was 2.95. Sequence CGTCCAAGGTCTATGCTAGGTCAGTGAAAGCATT has a PBM binding z-score of -0.388. CGAACGAGGGCATGAGTTGATAGAAAATGCCGAT gave a PBM binding z-score of 0.956. With CGTCCAAGGTGAAAGGTCAGTGAAGAGATGACGG the PBM binding z-score was 8.46. Sequence CAAACTATGTCACAGAGGTCAAAGTCCGTGCGTA has a PBM binding z-score of 5.69. With TCTTGAAGATCAAAGGTTAAGAAAGCCGAAGCCT the PBM binding z-score was 6.85. For TTACCAAGGTGATAGGTCGTTGATGCACGCCTTG, the PBM binding z-score was 5.61. TCTGCTTGGTCAGTTGGTCAGCTAACGAGCTGCC was tested, and the PBM binding z-score was 0.933.
